Results published in PubChem BioAssay AID1789 (The Scripps Research Institute Molecular Screening Center, 2009).
The whole screen tested about 290,000 compounds, of which about 2,700 (0.93%) were called active.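 How the source made its calls: active means inhibition above the screen-wide mean plus 3 SD, computed separately per campaign (cut at about 16% in these data); inactive means the rest.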 Many of the other results were omitted from the sample, so actives are more common in it than they were.

tested on: Heat shock protein HSP 90 (rabbit reticulocyte lysate; luciferase refolding); test: HSP90 inhibitors, primary screen, cell lysate, luminescence (AID 1789); details: 3 h, at 5.6 µM, stronger effect = higher value;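 further: 0% = DMSO wells and 100% = 60 µM geldanamycin wells; inhibitors lower the luminescence because luciferase stays unfolded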

inhibition, active:
Cc1sc2nc(CSCC(=O)Nc3c(Cl)cccc3Cl)[nH]c(=O)c2c1C 35.8%
Cc1ccc(Nc2nc(-c3sc(NC(=O)c4ccccc4)nc3C)cs2)cc1 48.7%
COc1ccc(/C=C/c2noc(-c3ccccc3OC(C)=O)n2)cc1 24.5%
O=C(Nc1ccc2c(c1)OCCO2)C1CCCN(c2ncccn2)C1 (centres undefined) 16.9%
CCN(CC)C(=O)c1sc2nc(-c3ccccc3)ccc2c1N 16.5%
COc1cc(NS(=O)(=O)c2ccc3ccccc3c2)c2ncccc2c1 17.1%
COc1cccc2c(C)c(C(=O)O)[nH]c12 30.8%
Cc1nc(-c2ccc(NC(=O)c3cccs3)cc2)cs1 27.1%
C=CCN1CCN(C(=O)CCCc2ccccc2)CC1 39.7%
Cc1ccsc1C(=O)OCC(=O)c1cc(C)n(CC2CCCO2)c1C (centres undefined) 82.5%
CCC(=C/c1sc2ccc3ccccc3c2[n+]1C)/C=C1\Sc2ccc3ccccc3c2N1C 19.1%
CC1Cn2c(nnc2-c2cccs2)S1 (centres undefined) 27.3%
COc1ccc(C(=O)Nc2ccccc2C(=O)N/N=C/c2ccc(O)c(OC)c2)cc1 89%
Cc1ccc(SCC(=O)NC(=O)NCc2ccco2)c(C)c1 16.6%
COC(=O)c1sc(NC(=O)c2ccc(OC)cc2OC)nc1C 36.3%
O=C(O)c1ccc(N/N=C/c2ccc3ncccc3c2)cc1 16.2%
COCc1cc(=O)[nH]c2cc(NC(=O)C(F)(F)F)c(C)cc12 43.6%
Oc1c(C=Nc2cccc3nsnc23)ccc2ccccc12 36.7%
COc1ccc(NC(=S)N2N=CCC2c2ccccc2)cc1 (centres undefined) 16.8%
CC(OC(=O)c1ccc2noc(-c3ccccc3)c2c1)C(N)=O (centres undefined) 26.5%
CN(c1ccc2nc3ccccc3c(=O)n2n1)C1CCCCC1 85.9%
c1ccc(-c2ccc3c(c2)NC(C2Nc4cc(-c5ccccc5)ccc4O2)O3)cc1 (centres undefined) 52.5%

inhibition, inactive:
O=C(O)CCC(=O)Nc1ccc(OCC2CCCO2)cc1 (centres undefined) 1.1%
COc1nc(-c2ccc(Cl)cc2)ccc1-c1noc(-c2cccs2)n1 -4.45%
Cc1nc2ccc(C(=O)N(C)CC3CCCN(CCc4ccc(Cl)cc4)C3)cc2[nH]1 (centres undefined) -8.86%
COc1ccc(Cl)cc1-n1c(=S)sc2c(=O)n(-c3ccc(F)cc3)c(SCC(=O)O)nc21 -4.32%
COc1cc(C2CC(=O)c3cnc(NC(C)=O)nc3C2)cc(OC)c1OC (centres undefined) -1.32%
O=C(C1CCCN(S(=O)(=O)c2ccc([N+](=O)[O-])cc2)C1)N1CCCCC1 (centres undefined) 6.54%
CC1(C)SC2C(NC(=O)COc3ccccc3)C(=O)N2C1C(=O)O (centres undefined) -3.05%
Cc1cc(=O)oc2cc(OCC(=O)N3CCN(c4ccc(F)cc4)CC3)c(Cl)cc12 0.58%
CN1CCN(CCNC(=O)Nc2ccccc2[N+](=O)[O-])CC1 -4.79%
CC(C)c1ccc(C(=O)OC2CCOC2=O)cc1 (centres undefined) 3.27%
Oc1c(Cl)cc(Cl)cc1/C=N/c1ncn[nH]1 -0.17%
CC(NCC(=O)Nc1cc(Cl)cc(Cl)c1)c1ccccc1 (centres undefined) 10.2%
COc1ccc(-n2c(C)cc(C(=O)CN3C(=O)NC4(CCc5ccccc54)C3=O)c2C)cc1 (centres undefined) 2.66%
O=C(NC1CCCC1)C(c1c(F)cccc1Cl)N(C(=O)c1csnn1)C1CC1 (centres undefined) -3.16%
CS(=O)(=O)N1CCN(C(=O)Cc2ccccc2)CC1 -2.11%
COc1ccc(CNS(=O)(=O)c2cc(-c3cc(C)no3)ccc2C(C)C)cc1 6.8%
CC(C)Sc1ncnc2c1cnn2-c1ccccc1 -2.09%
Cc1ccc(C)c(NS(=O)(=O)c2c(C)[nH]c(C)c2C(=O)N2CCCCC2)c1 3.8%
COC(=O)c1sc(NC(=S)NC(=O)c2ccc(C)cc2)nc1C 1.68%
CCCCCCC(=O)Nc1nc(C)c(-c2csc(Nc3cc(Cl)ccc3OC)n2)s1 4.86%
COc1ccc(CNC(=O)CCn2cccc2)cc1 3.81%
COc1ccc(C2NC(=S)NC3=C2CCc2ccccc23)cc1OC (centres undefined) -4.91%
Cc1cc(=O)oc2c1ccc1ccccc12 -1.23%
C=Cn1cc[n+](CC(=O)c2ccc(OC)c(OC)c2)c1 9.58%
CCOC(=O)c1c(C)[nH]c2c1-c1ccccc1C(=O)C2=O -1.61%
COc1ccc(Cl)cc1NC(=O)CN1CCN(C(=O)N2CCOCC2)CC1 -1.78%
CCc1c(C)sc(NC(=O)/C=C/c2ccc3c(c2)OCO3)c1C(=O)OC -8.23%
O=c1oc(-c2ccccc2NS(=O)(=O)c2ccc(Cl)cc2)nc2ccccc12 0.82%
O=C(Nc1ccccc1)c1ccccc1NC(=O)C(F)(F)F -1.41%
c1ccc(NCc2cccc3ccccc23)nc1 -0.19%
O=C(O)Cc1sc(-c2ccccc2)nc1-c1cccs1 -2.42%
Cc1ccc(S(=O)(=O)NCC(=O)Nc2ccc3c(c2)OCCO3)cc1 5.88%
CCOC(=O)C1CCN(S(=O)(=O)c2c(C)noc2C)CC1 -1.41%
COc1ccc(-c2nc3cc([N+](=O)[O-])ccc3o2)cc1OC 1.87%
COc1cc(OC)cc(C(=O)NCCSCc2ccc(Cl)cc2)c1 2.62%
O=C(NCCCc1ccccc1)c1cc(COc2c(F)cccc2F)on1 -1.08%
CCN(CC)CCNc1nc(-c2ccc(OC(F)F)cc2)c(C)s1 1.64%
Cc1cc(N/C=C\C(=O)c2ccc(Cl)c(Cl)c2)no1 -0.49%
Cc1ccccc1C1CC(c2cccs2)=NN1S(C)(=O)=O (centres undefined) -0.31%
O=C(c1ccncc1)c1ccc([N+](=O)[O-])cc1 1.75%
COc1cc(C(=O)N2CCN(C)CC2)cc(OC)c1OC -1.01%
CCOC(=O)C1=C(c2ccccc2)NC(=S)NC1c1ccc(Cl)cc1 (centres undefined) 2.24%
Cc1ccc(C(=O)NN(CCC#N)C2=NS(=O)(=O)c3ccccc32)cc1 -2.85%
CC(C)c1nnc(NC(=O)C2CC(=O)N(CCc3ccc(F)cc3)C2)s1 (centres undefined) -2.78%
COc1ccc(Cc2nnc(NC(=O)c3ccc(OC)cc3OC)s2)cc1 -0.32%
O=C(Nc1ccccc1)c1ccc(NC(=O)c2cccs2)cc1 1.79%
COc1cc(/C=C2/C(=O)NN(c3cccc(Cl)c3)C2=O)cc(Br)c1O 4.77%
O=C(Nc1ccc(N2CCOCC2)cc1)c1ccc2c(c1)OCO2 4.41%
S=c1[nH]nc(/C=C/c2ccccc2)o1 -3.77%
Cc1cc(N2CCOCC2)nc(-c2ccc(Br)cc2)n1 7.23%
Clc1ccc(-c2ncc3ccccn23)c(Cl)c1 4.35%
O=C(Nc1ccn(Cc2ccccc2)n1)c1cccc(F)c1 11.1%
CCOC(=O)c1cnc(SC)nc1Sc1ccc(Cl)cc1Cl -1.52%
Cc1ccc(-n2c(C)cc(C(=O)CN3C(=O)C(=O)N(C4CCCC4)C3=O)c2C)cc1 -3.59%
COc1ccc(S(=O)(=O)NC(C)c2ccccc2)cc1C(=O)N1CCCCC1 (centres undefined) -0.07%
O=C(COc1ccc2ccc(=O)oc2c1)NCC(O)c1ccccc1 (centres undefined) -3.81%
Cc1nc2ccccc2nc(C)c1=NOCc1ccc(Cl)cc1Cl -1.08%
Cc1ccc(NS(=O)(=O)c2ccc(C)c(NC(=O)COc3ccc4ccccc4c3)c2)c(C)c1 3.5%
CCCc1cc(=O)oc2c(C)c(OC(C)C(=O)NCC(O)c3ccccc3)ccc12 (centres undefined) -5.71%
O=C(CCCc1ccccc1)NCc1ccccc1 -2.48%
CCN(CC)CCN1C(=O)C(=O)/C(=C(/O)c2ccccc2)C1c1ccccc1F (centres undefined) 1.61%
COCc1nnc(NC(=O)c2ccc3c(c2)OCO3)s1 -2.47%
CCN1CCN(Cc2nc3c(c(=O)n(C)c(=O)n3C)n2CC(=O)c2ccccc2)CC1 0.91%
COc1ccc(OC)c(NC(=O)c2ccc3c(c2)CCN3S(C)(=O)=O)c1 -4.49%
COCC1CCCN(C(=O)c2ccc3oc(C(C)C)nc3c2)C1 (centres undefined) 2.21%
COc1ccc(Cl)cc1C(=O)NCC#N -11.2%
COC(=O)[C@@H](Cc1ccccc1)NC(=O)NCCc1ccccc1 5.73%
O=C(c1noc2c1CCCC2)N1CCc2ccccc2C1 3.28%
CCOC(=O)C1CCN(Cc2c(C(=O)N3CCOCC3)nc3c(C)cccn23)CC1 13.2%
CC(=O)NS(=O)(=O)c1ccc(N/C(N)=N/c2nc(C)cc(C)n2)cc1 -3.21%
Cc1ccc2c(=O)cc(C(=O)NCCc3ccc(S(N)(=O)=O)cc3)oc2c1C 0.5%
O=C(CCN1C(=O)C2C3CCC(C3)C2C1=O)Nc1ccc(Cl)cc1Cl (centres undefined) -1.86%
Cc1n[nH]c(=O)c2c1nnn2Cc1ccc(F)cc1 0.06%
Cc1nc(COc2cc3oc(=O)cc(C)c3cc2Cl)cs1 1.76%
CSc1nnc2ccc(-c3ccc(C)cc3)nn12 -5.22%
c1ccc(CN2CCC(N=C3NN=C(c4ccc5c(c4)OCCO5)CS3)CC2)cc1 13.2%
COCC1CCN(C(=O)C2CCC(=O)N(Cc3cccc(C(F)(F)F)c3)C2)CC1 (centres undefined) 2.25%
